For this assay, the system named is MDA-MB-468 breast. The assay can be described thus: NCI-60 one-dose screen, 48 h (100 = growth as untreated, 0 = no growth, -100 = all killed). Particulars: 10 µM unless noted.

Several values for one entry are separate records, joined by “and”; a condition that tells them apart may be missing. Identical values can stand only once. The panel holds about 83,000 compounds, 20% with a hit somewhere; the sample as a whole holds those more often.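 Results are percent growth after 48 hours of single-concentration exposure. 100 means growth as in untreated cells, lower positive values show inhibition; negative values down to -100 show cell death.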 A number with no mark means an inactive call. Activity calls are given as the source filed them. The calls were made as follows: active = growth percent below 10; inactive = the rest.

As for `COc1ccc(/C=C/C(=O)/C=C/c2cc3ccccc3[nH]c2=O)cc1`, the growth was 43.9%.
In the case of `C[C@]12CC[C@@H]3c4ccc(O)c([N+](=O)[O-])c4CC[C@H]3[C@@H]1CC[C@@H]2NS(=O)(=O)c1cccc(Br)c1` it was 39.8%; in that of `C#Cc1cccc(Nc2nc(C)nc3cc(NC(=O)CCl)ccc23)c1`, -78.5% (active).
The figure for `COc1ccc(CNCCN2C(=O)c3ccc4c5c(ccc(c35)C2=O)C(=O)N(CCNCc2ccc(OC)c(OC)c2OC)C4=O)c(OC)c1OC` is -87.2% (active); for `NC(N)=NC(N)=NCCCc1ccccc1` it is -0.206% [100 µM] (active).
In the case of `CCn1c2ccccc2c2ccc(C(C)=O)cc21` it was 104%.
As for `CCSc1sc(-c2ccc(C)cc2)nc1[P+](c1ccccc1)(c1ccccc1)c1ccccc1`, the growth is -61.4% (active).
The figure for `COc1ccc(-c2nc3ccc(-c4nnc(SCC(=O)Nc5ccc(C(=O)/C=C/c6ccccc6)cc5)o4)cc3[nH]2)cc1OC` is 104%; for `Nc1ncnc2c1c(-c1cccc(Cl)c1)nn2CC(=O)N1CCOCC1` it is 98.6%; for `N=C(N)Sc1cccc[n+]1[O-]` it is 62.4%.
The figure for `O=C(CCCCCCSc1nc(-c2ccccc2)cc(-c2ccccc2)n1)NO` is 43.2%.
In the case of `CCN1C(=O)/C(=c2\sc3n(c2=O)C2C(NN=3)N(CC)C(=O)N2CC)c2ccccc21` (stereo not given), the growth is -13.5% (active).
In the case of `Nc1n[nH]c2ccc([C@@H]3Nc4c(F)cc5[nH]ncc5c4[C@H]4C5CCC(C5)[C@@H]34)cc12` (stereo not given in full), the growth is -4.88% (active).
Turning to `CC(C)(C)c1cc(Cl)c(O)c(CNCCO)c1`, the growth is 96.1%.
In the case of `O=C(Nc1cc(Cl)cc(Cl)c1)Nc1ccc2oc(=O)ccc2c1` it was 15.7%.
The figure for `CCNCCNc1cc(-c2ccc(Cl)c(Cl)c2)c(C#N)c2nc3ccccc3n12` is -80.9% (active); for `O=C(Nc1ccc(F)cc1)ON=C1CCCCC1` it is 105% [100 µM].
As to `Cc1ccc(CSC(=N)N)cc1C`, the growth is 104%.
The figure for `COc1ccc(/C=C/C(=O)C(CC2CCC2)C(=O)/C=C/c2ccc(OC)c(OC)c2)cc1OC` is -22.2% (active); for `CCOC(=O)c1c(C)nc2c(c1N)CC(=O)N2Cc1ccc(OC)cc1` it is 36.2%.
The figure for `N=c1c2cc(-c3ccccc3)oc2ncn1/N=C/c1ccc(Cl)cc1` is 88.2%.
For the molecule `COc1ccc(OC2=C(C#N)C(=N)N3c4ccccc4Sc4ccccc4C3N2)cc1` (stereo not given), the growth was 94.5%.
Turning to `CNC(=O)c1cc(Oc2ccc(NC(=O)Nc3ccc(Cl)c(OC(F)(F)F)c3)c(F)c2)ccn1`, the growth was 14.7%.
As for `O=C(O)/C=C/C(=O)NCc1ccccc1`, the growth is 101%.
The figure for `COc1nc(=O)n(C2C=CC(=O)O2)cc1F` (stereo not given) is 11.9%.
As for `Nc1c(C(=O)Nc2cccc(Cl)c2)sc2ncc(Br)cc12`, the growth was 94.1%.
Take `CN(C)c1ncnc2c1ncn2C1CCCCO1` (stereo not given): the growth is 111%.
The figure for `NC(N)=Nc1ccc(Nc2cccc(Oc3ccc(Cl)c(C(F)(F)F)c3)c2)cn1` is 8.19% (active); for `COc1ccc(S(=O)(=O)N2CCOCC2)cc1NC(=O)c1[nH]c(C)c2c1CCCCC2=O` it is 105% and 47.2%; for `O=[N+]([O-])c1ccc(Sc2cccc[n+]2[O-])c2nonc12` it is 49.3%.
The figure for `O=c1nc2c(-c3nc4ccccc4s3)n[nH]n2c2sc3c(c12)CCCC3` is 120%.
The figure for `CC1CN(C(C)C)C(=S)N(c2ccccc2)C1=O` (stereo not given) is 84.3%; for `CS(=O)(=O)c1ccc(-c2nc3ccccn3c2C=Nc2ccc(Cl)cc2)cc1` it is 98.1%.
In the case of `O=C1c2c(O)cc(O)cc2-c2c(-c3ccc(O)cc3)oc3cc(O)cc1c23`, the growth was 46.4%.
In the case of `COc1ccc2[nH]cc(-c3nc(N)nnc3-c3cn(C)c4ccc(Br)cc34)c2c1` it was -31.3% (active).

For the origin of these results see PubChem BioAssay (NCI).
